Screens deposited in PubChem by National Center for Advancing Translational Sciences (NCATS).
Compounds with a hit are over-represented: about 2.5% of the library has one in this group of screens.
VACV Venus inh: inhibitors of vaccinia virus (Venus reporter) | AID 720580 | 330,000 tested, 0.46% active | Vaccinia virus Venus reporter expression, fluorescence | Potency, µM (doses to about 36.5 µM), for inactives: top-dose activity change, negative = inhibition, usual class: inhibitors; calls by dose curve; tested in A549 cells; note: nearly all actives have a fitted effect of over 30% in size
Vaccinia mCherry: vaccinia inhibition (mCherry reporter) | Vaccinia virus mCherry reporter infection, fluorescence | Potency, µM (highest dose often 36.5 µM), without a hit: at the top dose activity change, negative = inhibition, usual class: inhibitors | 310,000 tested, 0.63% active | AID 720579; calls by dose curve; tested in A549 cells; note: nearly all actives have a fitted effect of over 35% in size
Marburg entry inh: Marburg virus entry inhibition. AID 540276. Potency, µM (doses to about 37.8 µM), for the others: top-dose activity change, negative = inhibition, actives largely listed as inhibitors. Marburg virus pseudotyped entry inhibition, cell reporter. 300,000 tested, 1.8% active; calls by dose curve; tested in HEK293 cells
LASV entry inh: Lassa virus entry inhibition | Lassa virus pseudotype entry inhibition, cell reporter | Potency, µM (doses to about 37.9 µM), without a hit: at the top dose activity change, negative = inhibition, actives largely listed as inhibitors | 300,000 tested, 1.2% active; calls by dose curve; tested in HEK293 cells; note: nearly all actives have a fitted effect of over 50% in size
* hit, by the source's call; i = inactive; ? = inconclusive; nt = no result given; ! = not confirmed by another sample; [ ] = remark or other dose. % is set by controls: 0 for no effect and ±100 for the full control effect; potency is the fitted concentration of half-maximal effect.

SMILES | VACV Venus inh | Vaccinia mCherry | Marburg entry inh | LASV entry inh
CC(Oc1ccc(Cl)cc1Cl)c1nc(-c2ccc(NC(=O)c3cccnc3)cc2)no1 (stereo not drawn) | ? | nt | 11µM* | ?
O=C(N/N=C/c1ccc[nH]1)c1ccc(COc2cccc3cccnc23)cc1 | ? | 1.6µM* | ? | ?
O=C(/C=C/c1ccc([N+](=O)[O-])cc1)Nc1ncc([N+](=O)[O-])s1 | nt | nt | 5.8µM* | ?
Cc1ccc(C)n1-c1nn(S(=O)(=O)c2cccc3cccnc23)c2cccc(F)c12 | -16%[7.34 µM] | i[7.34 µM] | ? | -17%
CC1(C)[C@@]2(C(=O)N(CCC#N)CCC#N)CC[C@]1(C)C(=O)C2 | nt | nt | -2% | nt
Cc1ccc(CN2CCc3c(OCc4ccc(F)cc4)cccc3C2=O)cc1 | ? | ? | ? | 7.1µM*
COc1ccc(C(=O)N2CCC3(CC2)c2ccccc2[C@@H](NC(=O)c2ccccn2)[C@@H]3OC)c(O)c1 | -2% | -19% | nt | nt
N=C1C=CC(=C(c2ccc(N)cc2)c2ccc(N)cc2)C=C1 | ? | ? | 4µM* | 5µM*
CCOc1cc(S(=O)(=O)N(Cc2ccccc2)Cc2ccccc2)c(OCC)cc1-n1cnnn1 | -5% | -13% | 21µM* | -53%[14.3 µM]
Cc1csc(NC(=O)c2cc3c(s2)CCC3)n1 | -5% | nt | 13µM* | ?
Nc1nn(-c2cccc(F)n2)cc1-c1ccc(Cl)cc1 | -7% | -9% | ? | ?
Cc1cccc(NC(=O)CSc2nnc(N)s2)c1 | -5% | i | nt | -1%[46.1 µM]
COc1ccc(CNCCC(c2ccccc2)c2ccc(OC(C)C)cc2)cc1OC (stereo not drawn) | -24% | ? | ? | 6.3µM*
CC(NC(=O)c1cccc(S(=O)(=O)N2CCN(Cc3ccccc3)CC2)c1)c1ccc(Cl)cc1 (stereo not drawn) | -4% | ? | ? | 0.89µM*
Cc1cc(C(=O)COc2cccnc2[N+](=O)[O-])c(C)n1-c1ccccc1 | -5% | -21% | ? | 4.6µM*
CSc1nccc(-c2cc(Cl)c3c(c2)CC(CNC(=O)c2ccc(C)nc2)O3)n1 (stereo not drawn) | 0% | i | nt | nt
Cc1ncc2c(c1CNS(=O)(=O)N(C)C)CCN(C(=O)/C=C/c1ccccc1F)C2 | -9% | -19% | nt | nt
Cc1nc2ccccc2c2oc(C(=O)NCC3COc4ccccc4O3)cc12 (stereo not drawn) | -16% | ? | ? | 21µM*
CC(=O)Nc1ccc(N=c2cc([N+](=O)[O-])cc(Cl)n2O)cc1 | ? | 8.9µM* | ? | ?
NC1(c2ccc(-c3nc4ccn5c(=O)[nH]nc5c4cc3-c3ccccc3)cc2)CCC1 | 10µM* | 7.9µM* | nt | nt
CC1CC2(C)Oc3ccccc3CC2C(C)C1CNCCCN(C)C (stereo not drawn) | 14µM* | ? | ? | ?
S=P(N1CCOCC1)(N1CC1)N1CC1 | -8% | i | ? | -25%[46.1 µM]
O=C1[C@H]2[C@@H]3[C@@H](O)[C@H](O)CC(=NOCc4ccccc4)[C@H]3CC[C@H]2C(=O)N1Cc1ccc2c(c1)OCO2 | nt | nt | -38%[14.2 µM] | -19%[14.3 µM]
O=C(CCS(=O)(=O)c1ccccc1)Nc1nc(-c2ccc(F)cc2)cs1 | ? | 13µM* | ? | 2%
O=C(N/N=C/c1ccc2c(c1)OCO2)c1cc(-c2ccc(F)cc2)nc2ccccc12 | -29% | -13% | ? | 0.58µM*
SMILES | VACV Venus inh | Vaccinia mCherry | Marburg entry inh | LASV entry inh
Cc1cc(N2C(=O)C(=O)/C(=C(/O)c3ccccc3)[C@H]2c2cccs2)no1 | nt | nt | 21% | nt
Brc1cc(Br)c[n+](CCc2ccccc2)c1 | -9% | 0% | nt | nt
CCN(c1ccccc1)S(=O)(=O)c1ccc(C(=O)NC2CCCCC2)cc1 | -16% | -6% | nt | nt
Cc1ccc(-n2ncc(C(=O)N3CCN(C4CCCCC4)CC3)c2C2CCN(C(=O)OC(C)(C)C)CC2)cc1C | -22% | -24% | nt | 2µM*
Cc1ccc(/C=C/C(=O)NC(C)c2ccccc2)cc1 (stereo not drawn) | -21% | -22% | 9% | 11µM*
O=C(c1ccc([N+](=O)[O-])cc1[N+](=O)[O-])N1CCc2ccccc21 | ? | 2.2µM* | 0%[46.1 µM] | 0%[46.1 µM]
COc1cccc(N2C(=O)C(O)=C(C(C)=O)[C@@H]2c2ccc(OC)c(OC)c2)c1 | nt | nt | 7% | nt
COc1cc(/C=C/C(=O)Nc2ccc(OC)c(S(=O)(=O)N3CCOCC3)c2)ccc1OC(F)F | ? | ? | ? | 13µM*
CC(C)(C)N1C(=O)[C@H]2[C@H]3[C@H](O)[C@H](O)C/C(=N\OCc4ccccc4)[C@H]3CC[C@H]2C1=O | nt | nt | -9%[14.2 µM] | nt
CCCNc1nc(Nc2ccc([N+](=O)[O-])cc2)nc(N2CCOCC2)n1 | -27% | ? | nt | nt
CSc1nnc(-c2sc3cc(C(F)(F)F)cnc3c2-c2ccccc2)n1C | ? | nt | 1.6µM* | ?
CCOc1cccc2cc(-c3csc(NC(=O)CCC(=O)NCCN4CCCCC4C)n3)c(=O)oc12 (stereo not drawn) | ? | 11µM* | ? | ?
Cc1ccc(C(C)(C)C)cc1S(=O)(=O)N1CCC(C(=O)N2CCN(c3ccc(O)cc3)CC2)CC1 | -15% | -9% | ? | 2.8µM*
CC1=C(C(=O)OC2CCCCCCC2)C(c2cccc(O)c2)NC(=O)N1 (stereo not drawn) | -19% | -28% | ? | 1.8µM*
CC(CCN1CCCCc2nc(C)c(C)cc21)=NO[C@@H](C)c1cn([C@H](CO)Cc2ccccc2)nn1 | nt | nt | -12%[14.2 µM] | nt
O=C(C[n+]1ccccc1Br)c1ccc(-c2ccccc2)cc1 | -13% | -15% | nt | nt
CN(C)CCOC1c2ccccc2C=Cc2ccccc21 | -11% | -10% | ? | ?
O=C(Cc1ccc(OCCCc2ccccc2)cc1)NO | -4% | -4% | nt | nt
C=C(C)COc1ccc(-c2[nH]ncc2-c2ccc(Br)cc2)c(O)c1 | ? | ? | 3.3µM* | ?
Cc1cc(C)n(-c2ccc(C(=O)NCC3Cc4cc(-c5cnccn5)ccc4O3)cc2)n1 (stereo not drawn) | -7% | -8% | nt | nt
O=C(NCCc1cn2ccccc2n1)c1cc(COc2ccc3ncccc3c2)on1 | -15% | ? | 5.6µM* | -23%
CN(C)CCNc1ccc2nnn3c4ccc(O)cc4c(=O)c1c23 | ? | ? | ? | -12%
CC(=O)N1c2ccc(C)cc2C(c2ccccc2)CC1C (stereo not drawn) | -22% | ? | 6.3µM* | ?
CCOC(=O)CS(=O)(=O)c1nc(-c2ccccc2)cc(C(F)(F)F)n1 | 10µM* | nt | ? | ?
CC(=NNc1ccc2ccccc2n1)c1ccccc1O | -20% | -14% | ? | 3.2µM*
SMILES | VACV Venus inh | Vaccinia mCherry | Marburg entry inh | LASV entry inh
COc1ccc(CCn2c(N)c(C(=O)NCc3ccco3)c3nc4ccccc4nc32)cc1OC | -11% | -23% | ? | ?
COc1cc(CN2C(=O)CC[C@@H]3CN(Cc4ccccn4)CC[C@@H]32)cc(OC)c1OC | 1% | -7% | nt | nt
CCCCCc1ccc(OCCC[n+]2ccccc2)c(CCCCC)c1 | 10µM* | 10µM* | 7.1µM* | ?
CCCCC1(Cc2ccc(OC)c([N+](=O)[O-])c2)C(=O)N(c2ccccc2)N(c2ccccc2)C1=O | -15% | -17% | 14µM* | ?
C=CCc1ccccc1OCC(O)CNC (stereo not drawn) | 6% | -11% | 5% | 17%
O=C1[C@H]2[C@H]3[C@H](O)[C@H](O)C/C(=N\OCc4ccccc4)[C@@H]3CC[C@H]2C(=O)N1C1CCCCC1 | nt | nt | -14%[14.2 µM] | nt
CCOc1ccc2nc(N3CCCC3C(=O)N3CCC(c4nc5ccccc5o4)CC3)nc(C)c2c1 (stereo not drawn) | -10% | -14% | nt | nt
CCOc1ccc(-c2nnc3n2N=C(c2ccc(OC)cc2)CS3)cc1 | nt | nt | -41% | ?
COc1cc(-c2ccc3c(=O)c4ccccc4sc3c2)cc(OC)c1OC | 14µM* | -33% | nt | nt
COc1ccc(CCN(Cc2cccs2)S(=O)(=O)c2ccc(S(=O)(=O)N3CCCCCC3)cc2)cc1OC | 3% | -17% | 10% | -3%
COC(=O)C1CCCCN1Cc1ccc2c(c1)CN(C(=O)c1ccc(F)cc1)CCO2 (stereo not drawn) | -1% | -6% | nt | nt
